The supplement of paper PMC6555819

Experiments:
Assay in all cases: PBM binding z-score (relative to random genomic background probes); higher = stronger binding; sequences stand for … in GC…GCGATTGACAGCGTAGAATGAAGG
[1] = tested on: FXR:RXRa (NR concentration 270 nM, RXRa partner concentration 90 nM)
How it was run: (§1)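 Ligand-free nuclear receptor dimers were applied to custom Agilent 4×180K protein-binding microarrays whose double-stranded probes carried direct-repeat seeds, single-nucleotide variants, half-site ablations and random human genomic background sequences in 34-nt variable regions. Incubation lasted 1 h. Binding z-scores were computed against the random background probes from regression-normalized fluorescence.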

[2] = tested on: LXRa:RXRa (NR concentration 270 nM, RXRa partner concentration 90 nM)
How it was run: as §1

[3] = tested on: LXRa homodimer (NR concentration 270 nM)
How it was run: as §1

[4] = tested on: LXRb:RXRa (NR concentration 270 nM, RXRa partner concentration 90 nM)
How it was run: as §1

[5] = tested on: LXRb homodimer (NR concentration 270 nM)
How it was run: as §1

[6] = tested on: PPARa:RXRa (NR concentration 270 nM, RXRa partner concentration 90 nM)
How it was run: as §1

[7] = tested on: PPARg:RXRa (NR concentration 180 nM, RXRa partner concentration 90 nM)
How it was run: as §1

[8] = tested on: PPARg:RXRa 270nM:90nM, anti-RXR (NR concentration 270 nM, RXRa partner concentration 90 nM)
How it was run: as §1

[9] = tested on: PPARg:RXRa 30nM:10nM, anti-RXR (NR concentration 30 nM, RXRa partner concentration 10 nM)
How it was run: as §1

[10] = tested on: PPARg:RXRa 90nM:30nM, anti-RXR (NR concentration 90 nM, RXRa partner concentration 30 nM)
How it was run: as §1

[11] = tested on: PPARg:RXRa DBDmut IVT, anti-RXR (DBD mutation: RXRa K156A/R161A, NR concentration 270 nM, RXRa partner concentration 90 nM)
How it was run: as §1

[12] = tested on: PPARg:RXRa IVT, anti-PPARg (NR concentration 270 nM, RXRa partner concentration 90 nM)
How it was run: as §1

[13] = tested on: PPARg DBDmut:RXRa IVT, anti-PPARg (DBD mutation: PPARg1 K132A/R137A, NR concentration 270 nM, RXRa partner concentration 90 nM)
How it was run: as §1

[14] = tested on: PPARg DBDmut IVT, anti-PPARg (DBD mutation: PPARg1 K132A/R137A, NR concentration 270 nM)
How it was run: as §1

[15] = tested on: PPARg homodimer (NR concentration 180 nM)
How it was run: as §1

[16] = tested on: PXR:RXRa (NR concentration 270 nM, RXRa partner concentration 90 nM)
How it was run: as §1

[17] = tested on: PXR homodimer (NR concentration 270 nM)
How it was run: as §1

[18] = tested on: RARa:RXR (NR concentration 270 nM, RXRa partner concentration 90 nM)
How it was run: as §1

[19] = tested on: RARa homodimer (NR concentration 270 nM)
How it was run: as §1

[20] = tested on: RARb:RXRa (NR concentration 270 nM, RXRa partner concentration 90 nM)
How it was run: as §1

Sequence	PBM binding z-score [1]	PBM binding z-score [2]	PBM binding z-score [3]	PBM binding z-score [4]	PBM binding z-score [5]	PBM binding z-score [6]	PBM binding z-score [7]	PBM binding z-score [8]	PBM binding z-score [9]	PBM binding z-score [10]	PBM binding z-score [11]	PBM binding z-score [12]	PBM binding z-score [13]	PBM binding z-score [14]	PBM binding z-score [15]	PBM binding z-score [16]	PBM binding z-score [17]	PBM binding z-score [18]	PBM binding z-score [19]	PBM binding z-score [20]
CCTACTGGGCCAAGGTCATTCATCAGTCAAAGCA	3.63	3.65	1.71	3.07	0.00532	4.07	3.93	4.44	1.62	3.51	4	4.59	-0.258	-0.0447	2.02	3.93	1.66	3.84	0.345	3.34
TCATATAGGTACACAGGTGAAAGTCCGTAAGTTA	0.94	1.1	0.566	1.09	0.0342	1.94	2.32	3.69	4.18	4.15	3.06	2.34	0.518	0.496	1.23	1	0.981	0.908	1.26	0.943
TCGAGTAGGTTACCAATGGGGCATTCAACTTTCT	0.374	1.64	-0.293	1.55	0.172	1.67	0.652	1.67	1.26	1.67	3.18	3.11	-0.0959	-0.457	0.301	0.506	-0.241	0.916	-0.285	1.14
